This is a sample that favours compounds with a hit; in the whole collection about 2.9% have one here.
PLC-gamma1 inh – PLC-gamma1 (human) inhibition, primary screen | purified PLC-gamma1, fluorogenic substrate, fluorescence | inhibition, % at 12.2 µM | 0.84% of 370,000 active | AID 720700; in the data active means inhibition above about 9.5%
PLC-beta3 inh – PLC-beta3 (human) inhibition, primary screen; Q01970; Purified PLC-beta3, fluorogenic substrate, fluorescence; inhibition, % at 12.2 µM; 0.18% of 370,000 active; AID 720704; in the data active means inhibition above about 11%;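 further: 0% = median of compound wells on plate and 100% = full blocker control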
KLK7 zymogen act – proKLK7 (human) activation, primary screen; P49862; purified proKLK7, EDANS-DABCYL substrate fluorescence; 100% is mature enzyme control, 0% vehicle; activation, % at 7 µM; 0.9% of 370,000 active;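 active means activation above the mean of all tested compounds plus 3 SD, computed per campaign excluding outliers beyond control limits, cut at about 13% in these data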
ADAM10 inh – inhibitors of human ADAM10 | O14672 | recombinant ADAM10, EDANS/DABCYL FRET peptide cleavage, 3 h | inhibition, % at 7 µM | 0.62% of 370,000 active;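 active means inhibition above a per-campaign cutoff equal to the mean of compounds falling between control-based bounds plus 3 SD, cut at about 20% in these data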;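 further: 0% = DMSO wells while the 100% control is not disclosed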
Target sequence (O14672 214-748 limits assumed): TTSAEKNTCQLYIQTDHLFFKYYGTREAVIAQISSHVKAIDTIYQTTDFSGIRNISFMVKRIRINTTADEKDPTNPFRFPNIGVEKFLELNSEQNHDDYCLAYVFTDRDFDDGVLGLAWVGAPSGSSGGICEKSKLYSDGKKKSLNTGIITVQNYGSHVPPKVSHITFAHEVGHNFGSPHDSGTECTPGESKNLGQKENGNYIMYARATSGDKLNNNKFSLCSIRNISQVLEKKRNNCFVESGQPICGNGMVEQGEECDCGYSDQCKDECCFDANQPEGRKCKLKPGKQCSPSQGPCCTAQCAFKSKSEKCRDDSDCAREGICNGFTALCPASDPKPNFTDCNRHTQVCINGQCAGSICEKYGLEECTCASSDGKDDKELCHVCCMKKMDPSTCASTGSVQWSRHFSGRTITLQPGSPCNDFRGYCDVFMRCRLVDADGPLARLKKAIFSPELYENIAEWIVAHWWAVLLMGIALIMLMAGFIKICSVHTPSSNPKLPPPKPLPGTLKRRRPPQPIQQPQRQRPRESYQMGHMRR
ADAM17 inh – inhibits human ADAM17. recombinant ADAM17, EDANS/DABCYL FRET peptide cleavage. 0.83% of 370,000 active. inhibition, % at 6.95 µM. P78536. AID 720648;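 active means inhibition above the mean of compounds lying between control limits plus 3 SD, set per campaign, cut at about 8.5% in these data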;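 further: 0% = DMSO-only wells as the low control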
proKLK7 act conf – proKLK7 activation, confirmation. shares compounds with KLK7 zymogen act. activation, % at 7 µM. 68% of 3,200 active. purified proKLK7, EDANS-DABCYL substrate fluorescence; scaled: vehicle 0, mature enzyme 100;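 active means activation, as change over the incubation, above the mean of all tested compounds plus 3 SD, cut at about 13% in these data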
EDANS-DABCYL int – counter-screen for kallikrein-7 activators: EDANS-DABCYL optical interference. 80% of 3,200 active. EDANS-DABCYL substrate fluorescence interference, no enzyme, 4 h; solvent 0%, active enzyme control 100%. shares compounds with KLK7 zymogen act. activation, % at 7 µM;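 active means activation above the all-compound mean plus 3 SD, ignoring values outside control-based bounds, cut at about 4.8% in these data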;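 further: value is the 4 h activation minus the activation read at time zero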
EDANS interf – optically interferes with EDANS-DABCYL fluorescence, kallikrein-7 activator counter-screen; 20% of 250 active; EDANS-DABCYL peptide fluorescence interference, no enzyme; shares compounds with KLK7 zymogen act; EC50, µM; AID 720493;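 active means compounds that raise the fluorescence signal in this interference counterscreen, with EC50 at or below 10 µM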;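 further: intact quenched peptide substrate alone read at 355 nm excitation and 520 nm emission; signal is fluorescence gain from T0 to T4 after four hours at room temperature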
Starred values were filed as active, the others as inactive; i = inactive; . = no result given.

SMILES | PLC-gamma1 inh | PLC-beta3 inh | KLK7 zymogen act | ADAM10 inh | ADAM17 inh | proKLK7 act conf | EDANS-DABCYL int | others
CCn1cc(-c2ccnc3cc(C(=O)O)nn23)c(C)n1 | i | i | 27* | i | -464 | 73* | 75*
CC1(C)CC(=O)C2=C(C1)N(CCN1CCOCC1)C1=C(C(=O)CC(C)(C)C1)C2c1cccc(Cl)c1 | -486 | i | 26* | i | -245 | 2 | 8.1*
Cn1c(=O)c2cc(NC(=S)NCc3ccccc3F)ccc2n1C | i | i | 34* | i | i | 10 | 8.7*
Nc1ccc(-c2nc3c(Cl)c(N)ccc3[nH]2)cc1 | i | i | 70* | i | i | 70* | 77*
NS(=O)(=O)c1ccc(NC(=O)CSc2nc3c(cnn3-c3ccccn3)c(=O)[nH]2)cc1 | 0 | 0 | -1 | -4 | 1 | . | .
COC(=O)c1cccc(OCC(C)CN2CCC(C(O)(c3ccccc3)c3ccccc3)CC2)c1 (stereo not drawn) | 6 | 4 | 0 | 8 | 4 | . | .
CSCCC(C(=O)Nc1c(C)cccc1C)N1CCN(C/C=C/c2ccccc2)CC1 (stereo not drawn) | 1 | 1 | 0 | -1 | 0 | . | .
O=C(Nc1ccc(F)cc1Cl)C1CCCN1S(=O)(=O)c1cccc2cccnc12 (stereo not drawn) | -2 | 0 | 1 | -3 | 1 | . | .
CCOC(=O)c1cc2c(=O)n3cccc(C)c3nc2n(Cc2ccco2)c1=NC(=O)c1ccccc1 | i | i | 24* | i | i | 37* | 36*
Clc1ccc(-c2cn3cccnc3n2)cc1 | i | i | 22* | i | i | 53* | 69*
O=c1oc2cc(O)ccc2cc1-c1nc2ccccc2o1 | i | i | 108* | i | i | 61* | 73*
Cc1ccc(-c2nc(=O)[nH]c3ccccc23)cc1 | -258 | -369 | 14* | -238 | -88 | 16* | 19*
COC(=O)c1ccc(N2C(c3cc(OC)cc(OC)c3)=Cc3ccc(-c4ccc(C(N)=O)cc4)cc3C2CC(=O)C2CC2)cc1 (stereo not drawn) | i | i | 40* | i | -285 | 57* | 23* | EDANS interf=>70
NC(=O)COC(=O)c1ccccc1SCC(=O)NC1CCCCCCC1 | -4 | -3 | 1 | -4 | -5 | . | .
CCOC(=O)CSc1nc2nc(Cl)c(Cl)nc2[nH]1 | -209 | -302 | 36* | i | i | 30* | 31*
CCC(=O)OCc1cc(=O)oc2ccc3ccccc3c12 | i | i | 22* | i | i | -7 | -19
COc1cc(NC2c3ccccc3C(=O)N2Cc2ccccc2Cl)cc(OC)c1 (stereo not drawn) | -3 | -6 | 0 | -2 | -2 | . | .
COc1ccc(-c2coc3cc(O)c(OC)cc3c2=O)cc1 | i | i | 13* | i | -213 | 67* | 54*
C[C@H]1CN([C@@H](C)CO)C(=O)CCCn2cc(nn2)CO[C@@H]1CN(C)C(=O)c1ccc2ccn(C)c2c1 | -4 | -4 | 0 | -13 | -4 | . | .
COCCn1c(N)c(S(=O)(=O)c2cccs2)c2nc3ccccc3nc21 | i | i | 56* | i | i | 24* | 26*
OC(c1ccccc1)(c1nc(-c2ccc3ccccc3c2)cs1)C(F)(F)F (stereo not drawn) | 3 | 1 | 0 | 7 | 8 | . | .
CCCCC1(C)NC(=O)c2c(C)sc(C(=O)OCC)c2N1 (stereo not drawn) | -397 | i | 5 | i | -170 | . | .
CC(C)(C)c1ccc(-c2cc(N)n[nH]2)cc1 | 0 | -1 | 0 | -10 | -5 | . | .
CCn1c(C(=O)NCCCc2ccccc2)cc2sccc21 | 0 | 4 | 0 | 3 | 5 | . | .
COc1ccccc1NC(=O)CSc1nnc(CCNC(=O)c2ccc(C)cc2)n1C | -3 | -4 | 0 | -5 | -5 | . | .
SMILES | PLC-gamma1 inh | PLC-beta3 inh | KLK7 zymogen act | ADAM10 inh | ADAM17 inh | proKLK7 act conf | EDANS-DABCYL int | others
Cc1ccc(-n2c(=O)[nH]c3c(oc4ccccc43)c2=O)cc1 | -4 | -8 | 0 | -30 | -5 | . | .
CC(C)n1c(-c2ccccc2F)n[nH]c1=S | -1 | 1 | 0 | -1 | -6 | . | .
O=S1(=O)CCSC[C@@H](CN2CCOCC2)N1 | 1 | 0 | 0 | -9 | -6 | . | .
COc1ccc2cc(CCNC(=O)c3cccc([N+](=O)[O-])c3)c(=O)[nH]c2c1 | 0 | -1 | -1 | 4 | -2 | . | .
O=C(O)c1cc2c(s1)-c1ccccc1OC2 | i | i | 34* | i | i | 77* | 73*
CCN(CC)CCNC(=O)c1ccc(NC(=O)c2cc(-c3ccco3)nc3ccccc23)cc1 | -352 | -493 | 31* | -406 | -148 | -34 | -21
Nc1ccc(Cl)cc1C(=O)OCC(=O)NC1CCS(=O)(=O)C1 (stereo not drawn) | -264 | -383 | 14* | i | -394 | 23* | 19* | EDANS interf=i
N#CC1=C(N)Oc2cc(N)ccc2C1c1ccc(F)cc1F (stereo not drawn) | -337 | -412 | 17* | -215 | -98 | 13* | 15*
Cc1c(Br)c(=O)oc2c(C)c(O)ccc12 | i | i | -3 | i | -294 | . | .
COc1ccc(OC)c(/C=N/NC(=O)C(O)c2ccccc2)c1 (stereo not drawn) | i | i | 41* | i | i | 34* | 36*
COC(=O)Cc1cc(=O)oc2cc(O)ccc12 | i | i | 50* | i | i | 75* | 69*
COc1ccc(NC(=O)c2ccccc2[N+](=O)[O-])cc1 | 3 | 3 | 0 | -1 | -2 | . | .
CC12CCC(=O)N1c1c(sc3nc(N4CCOCC4)c4c(c13)CCCC4)C(=O)N2 (stereo not drawn) | -402 | i | 20* | i | -176 | 69* | 68*
CCOc1ccc(-c2cc(C(=O)O)c3ccccc3n2)cc1 | i | i | 33* | i | i | 60* | 69*
CCOP(=O)(OCC)/C(C#N)=C/c1cc(OC)ccc1OC | -144 | -205 | 42* | -89 | -33 | 39* | 39*

Compound activity (PubChem)
